Only some compounds are listed: those with a hit (about 1.6% of all), similar ones and a draw of the others.
KCNQ2 enhance: potentiators of rat KCNQ2 potassium channel | Potassium voltage-gated channel subfamily KQT member 2 (Rattus norvegicus), O88943 | CHO-K1 KCNQ2, FluxOR thallium flux fluorescence; stronger effect = higher value | B-score at 10 µM | 310,000 tested, 0.54% active;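 active = fluorescence ratio B-score at least 3 SD of library B-scores, with initial fluorescence B-score within 3 of them, cut at about 5.3 in these data; same plate scores as AID 2156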;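 note: B-score of peak minus minimum over baseline fluorescence ratio after K+ and Tl+ stimulus; positive B-score means potentiation of KCNQ2 with more thallium influx and brighter signal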
Target sequence (O88943 whole entry, looked up): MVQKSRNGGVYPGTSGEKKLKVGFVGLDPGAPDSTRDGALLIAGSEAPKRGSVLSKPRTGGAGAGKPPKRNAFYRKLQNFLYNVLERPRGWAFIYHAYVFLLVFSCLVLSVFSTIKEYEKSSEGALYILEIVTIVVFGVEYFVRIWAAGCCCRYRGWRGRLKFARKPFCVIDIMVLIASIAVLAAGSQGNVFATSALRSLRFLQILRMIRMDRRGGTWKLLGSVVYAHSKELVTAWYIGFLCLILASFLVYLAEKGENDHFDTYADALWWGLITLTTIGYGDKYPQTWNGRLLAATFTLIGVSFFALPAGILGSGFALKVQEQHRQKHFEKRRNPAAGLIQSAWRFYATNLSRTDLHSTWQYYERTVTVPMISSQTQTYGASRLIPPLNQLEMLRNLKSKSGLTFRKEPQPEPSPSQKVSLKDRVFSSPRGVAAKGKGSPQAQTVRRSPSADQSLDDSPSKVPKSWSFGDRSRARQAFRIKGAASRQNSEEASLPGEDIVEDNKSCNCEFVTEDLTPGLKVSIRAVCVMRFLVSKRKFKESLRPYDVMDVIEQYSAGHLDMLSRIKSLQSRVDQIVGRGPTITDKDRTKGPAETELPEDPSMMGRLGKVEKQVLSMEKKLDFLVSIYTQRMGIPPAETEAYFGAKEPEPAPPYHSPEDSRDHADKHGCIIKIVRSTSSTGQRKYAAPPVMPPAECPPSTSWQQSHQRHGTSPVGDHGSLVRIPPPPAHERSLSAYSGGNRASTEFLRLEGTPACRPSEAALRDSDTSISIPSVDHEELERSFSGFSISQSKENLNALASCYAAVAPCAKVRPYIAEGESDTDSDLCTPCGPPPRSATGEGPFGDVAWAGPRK
KCNQ2 block: rat KCNQ2 potassium channel inhibitors, primary screen, cell-based, CHO-K1, FluxOR thallium flux, B-score; Potassium voltage-gated channel subfamily KQT member 2 (Rattus norvegicus), O88943; 310,000 tested, 1.1% active; AID 2156, 2009; 20 min; stronger effect = lower value; B-score at 10 µM;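 active = fluorescence ratio B-score at most minus 3 library SDs, with starting brightness B-score within 2 library SDs, cut at about -5.5 in these data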
A number is an active result; – = inactive; · = no result shown.

SMILES	KCNQ2 enhance	KCNQ2 block
c1ccc(-c2n[nH]c(-c3ccccn3)n2)nc1	–	–
O=C(CSc1nnc(SCc2ccc(Cl)cc2)s1)N/N=C/c1ccc(Cl)cc1Cl	·	–
C=CCOc1ccccc1CNCCc1ccc(S(N)(=O)=O)cc1	·	–
CCOC(=O)c1c(NC(=O)c2ccc(S(=O)(=O)N3CCOCC3)cc2)sc2c1CC(C)(C)NC2(C)C	–	–
CC12CCC(C(=O)Nc3cccc(Cl)c3)(C(Br)C1=O)C2(C)C (configuration not stated)	6.98	–
COc1ccc(-c2nnc(SC(C)C(=O)Nc3nccs3)n2Cc2ccccc2)cc1OC (configuration not stated)	·	–
O=C(NNC1=C(C(=O)C(F)(F)F)CCC1)c1ccccc1O	11	–
CSc1sccc1/C=N/O	–	–
O=C(C1=C[C@@H](c2csc3ccccc23)C[C@@H](OCc2ccc(CO)cc2)O1)N1CCOCC1	·	–
CN(C)c1ccc(C(=O)Nc2nc3c(s2)CCCC3)cc1	·	–
Cc1ccc2c(c1)cc(CN(Cc1ccco1)C(=O)N1CCOCC1)c1nnnn12	–	-8.82
S=C(NCCCN1CCOCC1)N1CCN(c2nc(-c3ccc(Cl)cc3)cs2)CC1	·	–
COc1cc(CNC(C)(C)CO)cc(Br)c1OCc1ccccc1	–	–
COc1cc(NC(=O)c2cc(CC(C)C)on2)c(OC)cc1Cl	–	-7.83
Cc1cccc(C(C)C)c1NC(=O)C(C)OC(=O)Cc1n[nH]c(=O)c2ccccc12 (configuration not stated)	–	-6.67
O=C(O)COc1ccc(=O)n(-c2ccccc2)n1	–	–
CCOC(=O)c1ccc(-c2ccc3[nH]c4ccccc4c(=O)c3c2)cc1F	–	–
COC(=O)c1ccc(C2c3[nH]c4ccccc4c3C[C@H]3C(=O)N(C4CCN(Cc5ccccc5)CC4)CC(=O)N23)cc1 (some centres not stated)	–	–
C=C1CCN([C@@H](Cc2ccccc2)C(=O)NCc2ccc(Cl)c(Cl)c2)S(=O)(=O)c2ccccc21	–	-6.18
CCN(C(=S)NC(=O)c1ccccc1Br)C1CCCCC1	11.7	–
COc1ccc(N2CCN(C(=O)c3ccc(C)cc3Cl)CC2)cc1	–	–
Cc1ccc(C(C#N)c2ccc(C(=O)c3ccc(F)cc3)cc2)cc1 (configuration not stated)	–	-6.36
Cc1ccc(-n2nc(C)c3onc(C)c3c2=O)cc1	·	–
Cc1ccccc1OCC(=O)Nc1ccc(C)c(S(=O)(=O)N2CCCCCC2)c1	–	-6.07
N#C/C(=C\c1cn(Cc2ccccc2)c2ccccc12)C(=O)NCc1ccco1	·	–
SMILES	KCNQ2 enhance	KCNQ2 block
COc1ccc(OC)c(C2NC(=S)NC3=C2N2CCC3CC2)c1 (configuration not stated)	–	–
COc1ccccc1C(=O)NNC(=O)c1ccc(F)cc1	·	–
O=C(COc1ccc2c(c1)OCO2)Nc1ccccc1F	·	–
Oc1ccc(Cl)cc1C=NCCc1ccccc1	–	–
O=C(NCCc1ccc(Cl)cc1)c1cc(-c2ccncc2)nc2ccccc12	·	–
Cc1ccccc1-n1c(-c2ccc(Br)o2)n[nH]c1=S	–	–
NC(=O)Cn1cc(/C=N/NC(=O)c2ccc(Cn3cc(Cl)cn3)o2)c(-c2ccccc2)n1	–	–
CC12CCC(C/C1=N\N=C1\NC(=O)/C(=C\c3ccc(Cl)cc3)S1)C2(C)C (configuration not stated)	13	–
Cc1cc(Sc2nc(N)ncc2[N+](=O)[O-])ncn1	·	–
CCc1ccc2oc(C(=O)NCC(c3ccc(OC)cc3)N3CCCCC3)c(C)c2c1 (configuration not stated)	–	-7.06
COc1ccc(CNCc2ccncc2)c(OC)c1	–	–
COc1ccccc1/C=C(/CC(=O)NCc1ccc(F)cc1)c1nc2ccccc2s1	–	-6.8
COC(=O)c1c2c(nc3ccccc13)CCC2	–	–
c1cnc2c(c1)ccc1cccnc12	–	–
O=C(O)c1ccc(NCc2ccncc2)cc1	–	–
CCN(CC(=O)NCc1cccs1)C(=O)c1ccc(-c2cccc(C(F)(F)F)c2)o1	–	-7.64
CCOC(=O)c1sc(NN=C(C(=O)OC)C(=O)OC)c(C(=O)OCC)c1C	5.7	–
O=C(N/N=C/c1ccc(OCc2ccccc2)cc1)c1ccco1	–	–
O=C(NCCc1cn2ccsc2n1)C1CCCCC1	–	–
COc1ccc(NC(=O)CCN2CCN(c3ccc(F)cc3)CC2)cc1	·	–
CC(C)N1CCc2c(sc(NC(=O)c3nc4ccccc4s3)c2C(N)=O)C1	·	–
COc1ccc(C(=O)Nn2c(CC(C)C)nc3cc(Cl)ccc3c2=O)c(OC)c1	·	–
O=C(c1cnn2c(C(F)F)cc(-c3ccccc3)nc12)N1CCc2ccccc2C1	–	-6.3
COc1ccc(Nc2nc(N/N=C/c3ccc(N(C)C)cc3)nc(C)c2[N+](=O)[O-])cc1	–	–
CSc1cccc(NC(=O)C(C)C)c1	–	–
SMILES	KCNQ2 enhance	KCNQ2 block
C/C(=N\NC(=O)c1nc2ccccn2c1C)c1cc2ccccc2o1	–	–
COC(=O)c1c(C)[nH]c(C(=O)CC#N)c1C	–	–
CN(C)/N=C/C=C1\CCC/C(=C\c2ccc(F)c(F)c2)C1=O	–	-7.09
CCOc1ccccc1NC(=O)Nc1cc(C(=O)O)ccc1C	–	–
COc1ccccc1CCNC(C)CCc1ccc(O)cc1 (configuration not stated)	·	–
CCCCCCOC(=O)C(C#N)c1nc2ccccc2nc1N1CCN(C)CC1 (configuration not stated)	–	-5.7
CC(C)CCNC(=O)C1CCN(S(=O)(=O)c2ccc3c(c2)CC(C)N3C(=O)C2CCC2)CC1 (configuration not stated)	–	–
CCOc1ccccc1Oc1c(C)oc2cc(OC(=O)c3ccco3)ccc2c1=O	·	–
CCN(CC)S(=O)(=O)c1ccc(N2CCOCC2)c(NC(=O)c2cc(C)cc(C)c2)c1	–	-6.18
COCCn1c(SCc2nnc(-c3ccccc3)o2)nc2sc3c(c2c1=O)CCC3	–	-6.63
Cc1[nH]c2ccccc2c1C(=O)COC(=O)C1CCC1	–	–
Cc1cccc(C(=O)CC(=O)c2cc(Cl)ccc2O)c1	–	–
COc1ccc(CNc2nc3nc(C)cc(C)n3n2)cc1OC	–	–
Cc1cc(CNC(=O)Cn2cc([N+](=O)[O-])cn2)c2ccccc2n1	–	–
CCOc1ccc(Cl)cc1CNCCCSc1ncccn1	·	–
C[C@]1(C(=O)NCc2cc(F)cc(C(F)(F)F)c2)C=C[C@@H](Cc2ccccc2)N1C(=O)c1ccccc1	–	-7.17
CCOC(=O)c1ccccc1NC(=O)c1cn(-c2ccc(C)c(C)c2)c(=O)c2ccccc12	–	-6.42
Cn1cnc2c(NCc3ccco3)ncnc21	–	-6.95
Cc1ccc(C)c(-n2c(SCC(=O)N3CCCC3)nnc2-c2ccccn2)c1	–	–
O=C1C2=C(CCCC2)C(=O)N1c1cccc(OCCBr)c1	7.77	–
O=C(COc1cccc2cccnc12)N/N=C/c1ccc(O)cc1	–	–
COc1ccc(C23CC4CC(CC(C(=O)O)(C4)C2)C3)c(F)c1	–	–
Cc1noc(C)c1COc1cccc(C(=O)NCCc2c[nH]c3ccccc23)c1	–	–
